Measurements from ChEMBL document CHEMBL3433997, “St. Jude Leishmania screening dataset” (2016).

Key:
Type in all cases: functional
[1] = molecular target: Solute carrier family 2, facilitated glucose transporter member 1 (Homo sapiens) (UniProt P11166); assay: ST_JUDE_LEISH: Cytotoxicity at 2uM final concentration against transgenic Leishmania Mexicana promastigotes LmGLUT1 that are glucose transport deficient and complemented with the human glucose transporter GLUT1. Activity is measured by DNA content using SYBR green in vitro
[2] = molecular target: Hexose transporter 1 (Plasmodium falciparum) (UniProt O97467); assay: ST_JUDE_LEISH: Cytotoxicity at 2uM final concentration against transgenic Leishmania Mexicana promastigotes LmPfHT that are glucose transport deficient and complemented with the Plasmodium falciparum hexose transporter. Activity is measured by DNA content using SYBR green in vitro
[3] = molecular target: Glucose transporter (Leishmania mexicana) (UniProt O61059); assay: ST_JUDE_LEISH: Cytotoxicity at 2uM final concentration against transgenic Leishmania Mexicana promastigotes LmGT2 that are glucose transport deficient and complemented with the L. Mexicana glucose transporter 2. Activity is measured by DNA content using SYBR green in vitro

Sequence of Solute carrier family 2, facilitated glucose transporter member 1 (Homo sapiens) (P11166 whole entry): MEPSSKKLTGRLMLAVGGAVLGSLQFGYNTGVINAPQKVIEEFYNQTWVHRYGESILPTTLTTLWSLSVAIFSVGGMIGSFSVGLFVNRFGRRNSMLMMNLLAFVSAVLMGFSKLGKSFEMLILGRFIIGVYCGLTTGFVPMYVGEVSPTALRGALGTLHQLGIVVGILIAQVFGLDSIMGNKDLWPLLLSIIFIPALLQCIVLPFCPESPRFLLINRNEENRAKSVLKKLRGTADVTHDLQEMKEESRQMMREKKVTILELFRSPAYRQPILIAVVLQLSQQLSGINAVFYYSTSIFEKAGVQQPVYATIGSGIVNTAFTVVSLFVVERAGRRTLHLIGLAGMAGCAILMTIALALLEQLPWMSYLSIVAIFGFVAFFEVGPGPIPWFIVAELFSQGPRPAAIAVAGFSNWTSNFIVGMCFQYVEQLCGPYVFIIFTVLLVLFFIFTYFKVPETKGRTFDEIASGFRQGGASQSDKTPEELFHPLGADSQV

| SMILES | inhibition [1] | inhibition [2] | inhibition [3] |
| --- | --- | --- | --- |
| COc1cc(Nc2nccc(N3CCC(NC(=O)C(C)c4ccc(Cl)cc4)C3)n2)cc(OC)c1OC (centres undefined) | 0.95% | -0.55% | 1.19% |
| CC(=O)Nc1ccc(CN2CCc3ccc(NS(=O)(=O)c4cccc(OCc5ccc(Cl)cc5)c4)cc3CC2)s1 | 2.65% | -0.08% | 0.54% |
| C=CCC(CC=C)N1C(=O)C(c2ccccc2)(c2ccccc2)N=C1N | 0.75% | -0.83% | 0.62% |
| COCCCNC(=O)[C@H]1CNCCN1C(=O)c1ccccc1 | 1% | 0.97% | 3.67% |
| O=c1cc(NCCCNC2CCc3ccc(Cl)cc32)[nH]c2ccccc12 (centres undefined) | -2.61% | -0.73% | 1.83% |
| COc1cc2nc(N3CCN(C(=O)c4cccc(I)c4)CC3)nc(N)c2cc1OC | 5.23% | 3.9% | -0.04% |
| CC(C)c1sc(N2CCN(C)CC2)nc1C(=O)NCCc1ccc(Br)cc1 | 3.06% | 1.28% | 2.14% |
| O=C(NC1CC1)c1cnc(N2CCCC(c3ccccc3)C2)c(Cl)c1 (centres undefined) | 0.97% | -0.31% | -4.58% |
| CCCCOc1c(CCC)cc(Cc2cnc(N)nc2N)cc1CCC | 7.57% | 3.82% | -0.35% |
| COc1ccc(NC(=O)/C=C/c2ccc(-c3ccc(-c4noc(C)n4)cc3)cc2)cc1OCCN(C)C | -0.19% | 2.25% | 0.27% |
| FC(F)(F)c1ccc2[nH]c(-c3cccc(-c4ccc(CNCc5cnn(-c6ccccc6)n5)cc4)c3)nc2c1 | -0.1% | 0.61% | 2.19% |
| Cc1cc(NC(=O)NCCN2CCC(NS(=O)(=O)c3ccc(Br)cc3)C2)c2ccccc2n1 (centres undefined) | 4.43% | 3.86% | 3.49% |
| CCOc1ccc(-c2nonc2NC(=O)c2cccs2)cc1OCC | -0.24% | 1.17% | -0.56% |
| O=C(Nc1ccc(-c2cccc(-c3nc4cc(F)ccc4[nH]3)c2)cc1)Nc1ccsc1 | 5.02% | 6.71% | 0.78% |
| O=C(Nc1ccc2ccccc2c1)N(CCCn1ccnc1)Cc1csc(-c2ccc(CNCc3ccccc3)cc2)n1 | -0.95% | 0.41% | 1.63% |
| CCOc1ccc2c(=NN=Cc3ccccc3OC)cc(C)[nH]c2c1 | 7.35% | 7.09% | 6.71% |
| COc1cccc(CNC(=O)c2cccc(-c3ccc(CN4CCC(N5CCCC5)CC4)cc3)n2)c1 | 7.47% | 5.46% | 8.7% |

| SMILES | inhibition [1] | inhibition [2] | inhibition [3] |
| --- | --- | --- | --- |
| Cc1cccc2nc(-c3ccc(-c4cccc(CN5CCCC5CN)c4)cc3)[nH]c12 (centres undefined) | 1.08% | 1.46% | 1.07% |
| COc1cc2c(cc1S(=O)(=O)c1ccc(NC(=O)Nc3ccc(F)cc3)cc1)CCN(C)CC2 | 3.01% | 2.22% | 3.04% |
| CCNC1=NC2=C(CC(C(C)(C)C)CC2)C2(CCC(C(C)(C)C)CC2)S1 (centres undefined) | 4.57% | 4.3% | 1.15% |
| N#Cc1ccc(-c2ccc(C(=O)NC3CCN(CCN4CCC(c5cn(CCOC6CCCCO6)c6ccccc56)CC4)CC3)cc2)cc1 (centres undefined) | 14.4% | 6.81% | 21.2% |
| Cc1cccc2nc(-c3cccc(-c4ccc(NC(=O)Nc5ccc(Cl)c(Cl)c5)cc4)c3)[nH]c12 | 0.3% | -1.23% | 1.91% |
| COc1ccc(CN(C)CCCOc2ccc(NC(=O)c3cccc4c(=O)c5cccc(C)c5[nH]c34)cc2)cc1OC | 4.56% | 4.25% | 3.39% |
| NC(=O)NC(=O)C=Cc1ccco1 | 0.54% | 1.9% | 1.91% |
| CC1(C)N=C(N)N=C(N)N1c1cccc(I)c1 | 0.23% | -0.04% | 0.13% |
| CC(=O)c1sc(Cc2nc3ccccc3s2)nc1C | 0.49% | 1.15% | -1.55% |
| CCCC(C(=O)OCCNC)(c1ccccc1)c1ccccc1 | 1.4% | 0.51% | 0.81% |
| CCCCCOc1ccc(C=NNc2nc(O)cc(-c3ccccc3)n2)cc1 | 2.62% | 2.5% | 1.79% |
| COc1ccccc1C1CCN(C2CCC(NC(=O)c3cc(-c4ccc(Cl)cc4)cs3)CC2)CC1 (centres undefined) | -0.61% | 2.96% | 0.71% |
| CCN(CC)CCN(Cc1ccc(-c2ccc(C(F)(F)F)cc2)cc1)C(=O)Cn1c(SCc2ccc(F)c(F)c2F)nc(=O)c2c1CCC2 | 2.57% | 4.02% | 3.4% |
| O=C(c1cc2nc3c(c(C(F)(F)F)n2n1)CCc1ccccc1-3)N1CCN2CCCC2C1 (centres undefined) | 2.06% | 2.1% | 2.07% |
| O=C(NCCCCCN1CCC(c2c[nH]c3ccccc23)CC1)c1ccc(Cl)c(Cl)c1 | 2.42% | 4.92% | 2.52% |
| O=C1COc2ccc(S(=O)(=O)N3CCC[C@@H]3CCN3CCC(c4c[nH]c5cnccc45)CC3)cc2N1 | 0.76% | 0.68% | 2.12% |
